Screens from PubChem.
aDG glyco act – activators of alpha-DG glycosylation, primary screen, uHTS, Pro5-aDG cells, AlphaScreen; alpha-DG glycosylation AlphaScreen (IIH6); 0% Pro5, 100% B10-LARGE cell signal; activation, % at 10 µM; 360,000 compounds, 0.22% hits;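 active = activation of at least 8% versus controls, or a plate z-score of at least 8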;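 note: Pro5 are CHO cells carrying HIG-tagged alpha-DG that lacks glycosylation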
GC-B act – human GC-B receptor activators, primary screen, HEK293 GC-B cells, cGMP TR-FRET, EC30 CNP | Atrial natriuretic peptide receptor 2 (Homo sapiens), P20594 | 0% at EC30 CNP, 100% saturating CNP | activation, % at 10 µM | 370,000 compounds, 0.11% hits;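 active = activation at 10 µM reaching about 35% in either raw or pattern-adjusted values, limit read from the data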
GC-A act – GC-A stimulated cGMP production enhancers – HEK293 GC-A cells, cGMP TR-FRET, EC30 ANP, primary screen; 0% at EC30 ANP, 100% saturating ANP; 370,000 compounds, 0.14% hits; activation, % at 10 µM; AID 1671463, 2021; in the data active = activation above about 40%
FAS TE block – FAS thioesterase domain inhibitors, primary screen, biochemical, fluorescence intensity, uHTS; Fatty acid synthase (Homo sapiens), P49327; recombinant FAS-TE, OMFH fluorogenic substrate, fluorescence endpoint; inhibition, % at 15 µM; 360,000 compounds, 0.67% hits;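 active = compounds whose normalised, plate-corrected inhibition of enzyme fluorescence in the single-dose primary screen is 50% or more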
FAS-TE conf – FAS thioesterase domain inhibitors, confirmation, biochemical, fluorescence intensity, single concentration | shares compounds with FAS TE block | recombinant FAS-TE, OMFH fluorogenic substrate | inhibition, % at 15 µM | 2,300 compounds, 45% hits | AID 624325, 2012;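 active = compounds inhibiting the enzyme by at least 50% at 15 µM in any one of the replicates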
aDG glyco conf – alpha-DG glycosylation enhancers, retest, confirmation, single concentration, Pro5-aDG cells; shares compounds with aDG glyco act; AID 651671, 2012; activation, % at 10 µM (by protocol); IIH6 AlphaLISA; scaled to LARGE-overexpressing B10 cells as 100%; 600 compounds, 17% hits;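 active = activation of at least 7% in one or more replicates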;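 note: cells exposed to compound for two days before detection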
A number is an active result; – = inactive; · = no result given. In the library only some 1.1% were active in any assay of this set; here they are far more common.

SMILES	aDG glyco act	GC-B act	GC-A act	FAS TE block	FAS-TE conf	others
CC(C)(C)OC(=O)/C=C/[C@H](CCCCl)Sc1ccc(C(C)(C)C)cc1	·	–	–	·	·
COC(=O)c1cc2c(c3c4cc(F)ccc4n(S(=O)(=O)c4cccc(C)c4)c13)C(=O)N(Cc1ccc(N(C)C)cc1)C2	·	–	–	·	·
O=C(CSc1nnc(COc2ccccc2)n1-c1ccccc1)Nc1ccc2c(c1)OCCO2	·	–	–	·	·
COCCN1CCC(CNCc2cn(-c3cc(C)ccc3C)nc2-c2ccccc2)C1 (stereo not drawn)	7.8	–	–	–	·	aDG glyco conf=8.6
CCOC(=O)[C@H]1[C@H]2COc3ccc(Br)cc3[C@@H]2N2C(=O)c3cc(F)c(F)cc3NC(=O)[C@@]12C	–	–	–	–	·
O=C(c1ccccc1F)N1CCN(S(=O)(=O)c2ccc3c(c2)OCCO3)CC1	–	–	–	–	·
COCC(C)N=C1NN=C(c2cc(C)n(Cc3ccccc3Cl)c2C)CS1 (stereo not drawn)	5.6	–	–	–	·	aDG glyco conf=–
CC(C)CN(C(=O)CSc1ncnc2ccccc12)C1CCS(=O)(=O)C1 (stereo not drawn)	–	–	–	–	·
CCC(=O)N1c2ccc(S(=O)(=O)N3CCN(c4ccc([N+](=O)[O-])cc4)CC3)cc2CC1C (stereo not drawn)	8.8	–	–	64	–	aDG glyco conf=–
COc1ccc([N+](=O)[O-])cc1/C=N/NC(=O)CNC(=O)c1cccc(F)c1	–	–	–	70	75
O=C(Nc1ccc(S(=O)(=O)NC2=NCCCCC2)cc1)c1cccs1	–	–	–	–	·
CCCC[n+]1ccn(C2=C([O-])c3ccccc3C(=O)/C2=N\S(=O)(=O)c2ccc(Cl)cc2)c1	–	–	–	–	·
Cc1ccc(S(=O)(=O)N(C)C)cc1NC(=O)COC(=O)Cc1ccccc1F	10.9	–	–	–	·	aDG glyco conf=–
Cn1c(SCc2cccc(Cl)c2)nc(C(F)(F)F)cc1=O	–	–	–	63	62
COc1ccc(CN(Cc2cc3cccc(C)c3n3nnnc23)C(=O)N2CCOCC2)cc1	–	–	–	50	47
N#C/C(=C\c1cn(-c2ccccc2)nc1-c1ccccc1)S(=O)(=O)c1ccccc1	–	–	–	–	·
Cc1cccc(Oc2ccc(S(=O)(=O)N3CCCCC3)cc2NC(=O)C2=COCCO2)c1	–	–	–	65	–
C[C@@]12C(=O)Nc3ccccc3C(=O)N1[C@H]1c3cc(Br)ccc3OC[C@@H]1[C@@H]2c1ccccc1	–	–	–	92	47
COC(=O)C1CN(Cc2cn(CCC3OCCO3)nn2)CCS(=O)(=O)N1Cc1ccccc1 (stereo not drawn)	·	–	–	·	·
CCCCCCCCN1C(=O)[C@@H](CC(=O)NCCCOCCCC)C[C@@]2(C(=O)OC)C1=C[C@H](COCc1ccccc1)O[C@@H]2C	·	–	–	·	·
Cn1c(SCc2c(Cl)cccc2Cl)nc(C(F)(F)F)cc1=O	–	–	–	52	–
O=C(N/N=C\c1ccc(Cl)cc1)C1=NOC2COC3(CCN(c4ccc([N+](=O)[O-])cc4)CC3)OCC12 (stereo not drawn)	–	–	–	69	–
COc1cc(C(=O)NC2CCCCN(Cc3cccc(Cl)c3)C2=O)cc(OC)c1OC (stereo not drawn)	·	–	–	·	·
COc1ccc(-c2ccc3c(c2)S(=O)(=O)c2cccc(C(=O)NCc4cccc(OC(F)(F)F)c4)c2C3=O)cc1OC	18	·	·	–	·	aDG glyco conf=–
Cc1ccc2c(c1)C1CS(=O)(=O)N(CC(C)C)C(=O)N1C2 (stereo not drawn)	·	–	–	·	·
Cc1cc(-c2nn(-c3ccccc3)cc2/C=C2\SC(N)=NC2=O)ccc1OC(C)C	6.0	–	–	–	·	aDG glyco conf=–
O=S(=O)(Nc1cc(Sc2cccc3cccnc23)c(O)c2ccccc12)c1ccc(F)cc1	·	–	–	·	·
CCN(CC)S(=O)(=O)c1ccc(N2CCOCC2)c(NC(=O)c2ccc3ccccc3c2)c1	–	–	–	52	–
CCOC(=O)c1cnc2c3c(noc13)CCC2	·	–	–	·	·
